Calls of active or inactive are those of the source.
Key:
[1] = target: Albumin (Bos taurus) (UniProt P02769); assay: bovine serum albumin binders on microarray, profiling panel, artefact control for SMM control protein annotation, biochemical, small-molecule microarray, Alexa647 label, 635/667 nm fluorescence (AID 1118); settings: BSA-A647 binding, fluorescence 635 nm, higher = more signal;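 also: score merges 667 nm emission intensity and signal-to-noise per printed compound spot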
[2] = small-molecule microarray binders of probe aXIP, primary screen, biochemical, NeuroSMM set, 635/667 nm fluorescence (AID 1119); settings: higher = more signal, called active from +8 up or from −8 down;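 also: probe is the protein aXip251-270 applied at 1 µg/mL to compound-printed slides; binding of probe to printed compounds measured as 667 nm fluorescence plus signal to noise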
[3] = small-molecule binders of probe aNOTCH3, primary screen, biochemical, small-molecule microarray, 635/667 nm fluorescence (AID 1120); settings: higher = more signal;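 also: probe is a biotin-tagged antibody raised against NOTCH3 rather than NOTCH3 protein; score merges spot fluorescence near 667 nm with spot signal to noise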
[4] = small-molecule binders of probe aNOTCH2, primary screen, biochemical, small-molecule microarray, 635/667 nm fluorescence (AID 1121); settings: higher = more signal;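 also: score merges feature fluorescence read at 667 nm with its signal to noise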
[5] = target: Carbonic anhydrase 2 (Homo sapiens) (UniProt P00918); assay: CAII small-molecule binders, profiling panel, biochemical, small-molecule microarray, Alexa647-labelled CAII (AID 1122); settings: CAII-A647 binding fluorescence, higher = more signal
[6] = COS7 lysate on small-molecule microarray, probe aHis, 635 nm (AID 1123); settings: COS7 cell lysate, fluorescence, higher = more signal;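 also: z-score combines 667nm fluorescence intensity with signal-to-noise per printed compound spot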
[7] = compound binding in COS7 lysate, probe aLAP1, primary screen, cell lysate, small-molecule microarray (AID 1124); settings: probe aLAP1, fluorescence, higher = more signal;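 also: lysate comes from COS7 cells expressing LAP1 and is applied at 0.3 µg/mL; score merges spot fluorescence near 667 nm with signal-to-noise over triplicate slides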
[8] = tested on: Sam68 (KHDRBS1); assay: Sam68 small-molecule binders, primary screen, biochemical, small-molecule microarray, 635 nm fluorescence (AID 1125); settings: small-molecule microarray binding, higher = more signal;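 also: score merges 667 nm channel intensity with signal to noise over triplicate slides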
[9] = tested on: Chordin-like protein 2 (CHRDL2); assay: CHRDL2 small-molecule binders, primary screen, biochemical, small-molecule microarray, 635 nm fluorescence (AID 1126); settings: small-molecule microarray binding, fluorescence 635 nm; higher = more signal;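 also: printed compound slides probed with Chrdl2 protein at 4 µg/mL for 1 h at 4 C; score merges 667 nm emission intensity with signal to noise over three replicate slides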
[10] = target: Concanavalin-A (Canavalia ensiformis) (UniProt P02866); assay: ConA small-molecule binders, primary screen, artefact control for SMM control protein annotation, biochemical, small-molecule microarray, Alexa647 label, 635 nm (AID 1127); settings: ConA-A647 binding fluorescence, higher = more signal;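 also: z combines 667 nm emission intensity with signal-to-noise across three replicate slides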
Chain of Concanavalin-A (Canavalia ensiformis) (P02866 whole entry, looked up): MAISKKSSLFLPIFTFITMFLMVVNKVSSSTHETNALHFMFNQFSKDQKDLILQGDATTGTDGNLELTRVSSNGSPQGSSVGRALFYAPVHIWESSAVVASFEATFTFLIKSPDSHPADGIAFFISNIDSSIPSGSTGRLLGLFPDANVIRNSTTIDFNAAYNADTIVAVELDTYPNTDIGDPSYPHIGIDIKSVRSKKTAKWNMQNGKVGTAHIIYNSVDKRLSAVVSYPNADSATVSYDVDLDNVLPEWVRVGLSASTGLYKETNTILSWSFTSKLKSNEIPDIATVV

[11] = anti-His antibody binders, primary screen, artefact control for SMM control protein annotation, biochemical, small-molecule microarray, 635 nm fluorescence (AID 1128); settings: anti-His Alexa647 antibody binding, higher = more signal;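 also: score merges feature fluorescence with signal-to-noise for each printed compound spot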
[12] = tested on: Human papillomavirus type 1a E7 protein (residues 1-88); assay: HPV1a E7 small-molecule binders, primary screen, biochemical, small-molecule microarray, residues 1-88, 635 nm (AID 1129); settings: small-molecule microarray binding, fluorescence 635 nm; higher = more signal
[13] = target: Focal adhesion kinase 1 (Homo sapiens) (UniProt Q05397); assay: small-molecule microarray binders of FAK, primary screen, biochemical, 635/667 nm fluorescence, BSA, DTT (AID 1130); settings: PTK2 binding, 635 nm fluorescence, higher = more signal;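 also: composite of spot emission at 667 nm and signal to noise over triplicate slides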
Chain of Focal adhesion kinase 1 (Homo sapiens) (Q05397 whole entry, looked up): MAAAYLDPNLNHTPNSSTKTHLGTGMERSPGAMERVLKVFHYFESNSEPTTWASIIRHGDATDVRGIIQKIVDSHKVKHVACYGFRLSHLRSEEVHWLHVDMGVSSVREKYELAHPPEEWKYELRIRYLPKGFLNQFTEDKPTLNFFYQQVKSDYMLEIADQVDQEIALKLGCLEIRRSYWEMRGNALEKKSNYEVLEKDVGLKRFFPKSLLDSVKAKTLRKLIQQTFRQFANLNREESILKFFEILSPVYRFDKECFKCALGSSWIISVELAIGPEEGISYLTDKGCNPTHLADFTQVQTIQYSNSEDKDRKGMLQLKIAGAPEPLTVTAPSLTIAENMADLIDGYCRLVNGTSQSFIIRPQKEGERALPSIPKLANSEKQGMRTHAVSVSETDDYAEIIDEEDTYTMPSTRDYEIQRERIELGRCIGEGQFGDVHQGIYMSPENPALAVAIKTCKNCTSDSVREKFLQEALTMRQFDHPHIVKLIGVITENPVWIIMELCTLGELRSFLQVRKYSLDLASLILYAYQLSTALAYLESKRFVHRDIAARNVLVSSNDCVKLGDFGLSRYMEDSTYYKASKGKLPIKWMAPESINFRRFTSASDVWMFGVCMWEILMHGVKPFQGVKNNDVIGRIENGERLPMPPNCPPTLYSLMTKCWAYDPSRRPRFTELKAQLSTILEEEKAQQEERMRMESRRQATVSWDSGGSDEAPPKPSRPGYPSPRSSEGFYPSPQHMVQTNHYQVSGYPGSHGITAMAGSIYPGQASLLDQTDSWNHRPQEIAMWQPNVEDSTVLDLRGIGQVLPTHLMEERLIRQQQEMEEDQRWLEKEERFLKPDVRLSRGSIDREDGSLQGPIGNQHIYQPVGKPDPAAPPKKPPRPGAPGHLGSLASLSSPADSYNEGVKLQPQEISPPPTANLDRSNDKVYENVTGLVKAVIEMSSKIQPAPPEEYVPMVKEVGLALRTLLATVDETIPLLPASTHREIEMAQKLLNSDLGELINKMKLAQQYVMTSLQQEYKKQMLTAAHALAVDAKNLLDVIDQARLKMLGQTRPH

[14] = tested on: Fibrinogen (Alexa647-labelled); assay: fibrinogen binders on compound microarrays, profiling panel, artefact control for SMM control-protein annotation, biochemical, small-molecule microarray, 635/667 nm fluorescence (AID 1131); settings: fibrinogen-A647 binding fluorescence, higher = more signal;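 also: z-score merges 667 nm fluorescence with per-spot signal-to-noise over triplicate slides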
[15] = target: Follistatin (Homo sapiens) (UniProt P19883); assay: follistatin binders on small-molecule microarrays, primary screen, biochemical, small-molecule microarray, 635/667 nm fluorescence (AID 1132); settings: FST binding, 635 nm fluorescence, higher = more signal
Chain of Follistatin (Homo sapiens) (P19883 whole entry, looked up): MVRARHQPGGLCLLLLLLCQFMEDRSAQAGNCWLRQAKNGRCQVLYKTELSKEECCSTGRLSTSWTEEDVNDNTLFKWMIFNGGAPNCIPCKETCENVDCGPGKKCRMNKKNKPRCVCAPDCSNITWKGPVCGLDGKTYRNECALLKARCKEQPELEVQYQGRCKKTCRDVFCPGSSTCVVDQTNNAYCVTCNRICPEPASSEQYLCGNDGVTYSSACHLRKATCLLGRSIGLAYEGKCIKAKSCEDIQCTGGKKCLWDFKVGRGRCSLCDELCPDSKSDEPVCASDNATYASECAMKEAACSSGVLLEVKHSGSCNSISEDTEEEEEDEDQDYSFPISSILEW

[16] = target: Fibroblast growth factor 2 (Homo sapiens) (UniProt P09038); assay: FGF2 binders on small-molecule microarrays, primary screen, biochemical, small-molecule microarray, 635/667 nm fluorescence (AID 1133); settings: small-molecule microarray binding, FGF2, fluorescence 635/667; higher = more signal
Chain of Fibroblast growth factor 2 (Homo sapiens) (P09038 whole entry, looked up): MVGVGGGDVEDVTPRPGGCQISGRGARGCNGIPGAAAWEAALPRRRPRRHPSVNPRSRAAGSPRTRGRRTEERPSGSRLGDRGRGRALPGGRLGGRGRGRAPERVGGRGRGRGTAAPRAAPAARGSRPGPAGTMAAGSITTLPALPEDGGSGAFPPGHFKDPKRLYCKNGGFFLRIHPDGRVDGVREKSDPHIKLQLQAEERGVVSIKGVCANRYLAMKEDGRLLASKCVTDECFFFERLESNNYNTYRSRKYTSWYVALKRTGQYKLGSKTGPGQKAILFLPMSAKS

[17] = mitochondrial membrane potential change in A549 cells, profiling panel, cell-based, JC-1 fluorescence, basal, 24 h, 100 nL (AID 1138); settings: higher = more signal;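 also: A549 lung adenocarcinoma cells under basal conditions with no added stimulus; test concentration not given here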
[18] = tested on: Lefty1; assay: Lefty1 binders on small-molecule microarrays, primary screen, biochemical, small-molecule microarray, 635/667 nm fluorescence (AID 1139); settings: small-molecule microarray binding, fluorescence 635/667; higher = more signal
[19] = tested on: wheat germ agglutinin (Triticum aestivum), Alexa647-labelled; assay: wheat germ agglutinin binders on compound microarrays, profiling panel, artefact control for SMM control-protein annotation, biochemical, small-molecule microarray, 635/667 nm fluorescence (AID 1140); settings: WGA-A647 binding, 635 nm fluorescence, higher = more signal;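 also: score merges 667 nm feature emission with signal to noise over triplicate slides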
[20] = target: Luciferin 4-monooxygenase (Photinus pyralis) (UniProt P08659); assay: firefly luciferase enzyme inhibitors, primary screen, biochemical, luminescence, purified enzyme, 2006 set (AID 1141); settings: SteadyGlo luminescence, 30 min, higher = more signal, called active from +8 up or from −8 down;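 also: cell-free assay with purified firefly luciferase at 100 ng per well in PBS; test concentration not given here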
Chain of Luciferin 4-monooxygenase (Photinus pyralis) (P08659 whole entry, looked up): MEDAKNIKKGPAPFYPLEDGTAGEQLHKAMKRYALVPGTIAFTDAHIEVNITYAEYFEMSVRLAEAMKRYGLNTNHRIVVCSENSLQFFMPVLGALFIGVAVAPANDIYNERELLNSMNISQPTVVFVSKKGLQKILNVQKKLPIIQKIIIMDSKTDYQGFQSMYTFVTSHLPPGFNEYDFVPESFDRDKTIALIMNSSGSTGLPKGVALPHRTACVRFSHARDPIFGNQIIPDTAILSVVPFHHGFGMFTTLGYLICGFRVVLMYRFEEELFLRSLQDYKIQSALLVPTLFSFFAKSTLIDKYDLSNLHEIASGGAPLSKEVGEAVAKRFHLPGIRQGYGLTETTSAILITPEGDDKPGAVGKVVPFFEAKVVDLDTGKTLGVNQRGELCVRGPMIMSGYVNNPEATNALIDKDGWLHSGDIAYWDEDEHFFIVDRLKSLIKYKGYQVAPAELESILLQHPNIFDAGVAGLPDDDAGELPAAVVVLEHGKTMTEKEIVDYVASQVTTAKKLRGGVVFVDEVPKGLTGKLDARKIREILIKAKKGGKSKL

Chain of Albumin (Bos taurus) (P02769 whole entry, looked up): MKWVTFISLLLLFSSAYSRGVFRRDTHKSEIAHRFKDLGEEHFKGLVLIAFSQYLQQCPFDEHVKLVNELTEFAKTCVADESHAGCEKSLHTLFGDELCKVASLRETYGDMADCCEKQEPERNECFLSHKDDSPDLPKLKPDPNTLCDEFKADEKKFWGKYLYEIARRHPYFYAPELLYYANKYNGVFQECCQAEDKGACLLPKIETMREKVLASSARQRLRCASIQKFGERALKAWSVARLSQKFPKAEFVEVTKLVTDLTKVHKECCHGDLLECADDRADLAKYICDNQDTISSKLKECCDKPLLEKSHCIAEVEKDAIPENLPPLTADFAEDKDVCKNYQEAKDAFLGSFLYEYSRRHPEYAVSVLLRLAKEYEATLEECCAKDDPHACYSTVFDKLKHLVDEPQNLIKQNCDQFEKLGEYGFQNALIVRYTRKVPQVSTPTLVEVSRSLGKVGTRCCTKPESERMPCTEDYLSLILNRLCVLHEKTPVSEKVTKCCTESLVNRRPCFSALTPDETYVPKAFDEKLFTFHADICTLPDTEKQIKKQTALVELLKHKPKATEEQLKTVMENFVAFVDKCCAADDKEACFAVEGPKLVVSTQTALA

Structure (SMILES) | composite z-score [1] | composite Z-score [2] | composite z-score [3] | composite z-score [4] | composite z-score [5] | composite z-score [6] | composite z-score [7] | composite z-score [8] | composite z-score [9] | composite z-score [10] | composite z-score [11] | composite z-score [12] | composite z-score [13] | composite z-score [14] | composite z-score [15] | composite z-score [16] | z-score [17] | composite z-score [18] | composite z-score [19] | z-score [20]
[N-]=[N+]=NCc1ccccc1C[C@@]1(C(=O)NCCN2CCOCC2)N=C(c2ccc(OCCCO)cc2)O[C@@H]1c1ccccc1 | 0.818 | 1.03 (inactive) | 0.307 | -0.106 | 0.655 | 2.77 | 0.136 | 1.19 | -0.879 | 0.944 | 1.42 | 1.18 | 0.444 | 0.947 | 1.23 | -0.426 | 1.44 | 0.573 | 0.639 | -1.04 (inactive)
CCCC[C@@H](O)C1=C(C)Cn2c(=O)n(-c3ccccc3)c(=O)n2[C@H]1CO | 0.138 | -0.301 (inactive) | -0.0647 | -0.219 | -0.313 | 0.332 | -0.0242 | -0.92 | 0.24 | -0.827 | -0.237 | -0.432 | -0.137 | -0.926 | -0.355 | 0.0632 | 2.01 | 0.0378 | 0.502 | -1.32 (inactive)
O=C1O[C@H](c2ccccc2)[C@H](c2ccccc2)N2[C@H]1[C@@H](C(=O)O)[C@]1(C(=O)Nc3ccc(C#CC4(O)CCCCCC4)cc31)[C@H]2c1ccccc1OCCO | 0.9 | 0.0463 (inactive) | 0.451 | 0.0979 | 0.487 | 1.27 | 0.774 | 1.32 | 0.0298 | 1.14 | 1.16 | 1.23 | 0.854 | 0.924 | 0.729 | 0.435 | 0.833 | 0.664 | 1.25 | -3.82 (inactive)
C[C@]1(C(=O)O)c2ccccc2C(=O)N(Cc2cc(C(F)(F)F)cc(C(F)(F)F)c2)[C@H]1c1ccc(CO)cc1 | 0.514 | 0.365 (inactive) | 0.0426 | -0.106 | 0.728 | 0.516 | -0.178 | 0.666 | -0.833 | 0.928 | -0.41 | -0.129 | 0.0797 | 0.844 | 0.82 | -0.354 | -0.401 | 1.02 | 0.861 | 1.01 (inactive)
O=C1NC(=O)C2C1C=CC(C(O)C1CCCCC1)N2Nc1ccccn1 (stereo not given) | 0.516 | 0.468 (inactive) | 0.0351 | -0.0422 | 0.827 | 1.36 | -0.636 | 0.233 | 0.342 | 0.898 | 0.279 | 0.688 | 0.113 | 0.177 | 0.597 | 0.205 | 0.517 | 0.119 | 0.149 | -0.224 (inactive)
CC[C@@H](O[Si](C#C[Si](C(C)C)(C(C)C)C(C)C)(C(C)C)C(C)C)c1cn(Cc2cccc(Cl)c2)nn1 | 0.0711 | -0.0359 (inactive) | -0.119 | -0.0495 | 0.226 | 0.233 | 0.773 | 1.04 | 0.451 | 0.68 | 0.448 | 0.79 | 0.357 | 0.377 | 0.371 | 0.46 | -0.153 | 0.809 | 0.23 | 0.433 (inactive)
CN1C(=O)C2CC=C(C3=CCO[C@@H]3[C@H]3CCCN3S(=O)(=O)c3ccccc3[N+](=O)[O-])CC2C1=O (stereo not given in full) | 0.811 | 0.0129 (inactive) | -0.0647 | -0.106 | -0.0199 | 0.205 | -0.065 | -0.7 | -0.537 | -0.65 | -0.354 | -0.342 | -0.244 | 0.533 | 0.0289 | 0.159 | 0.0911 | -0.106 | -0.0718 | 0.294 (inactive)
COC(=O)[C@@]1(Cc2ccc(F)cc2)[C@H]2c3cc(C(=O)N4CCCC4)n(Cc4ccc(C(F)(F)F)nc4)c3C[C@H]2CN1C(=O)c1ccccc1 | 1.05 | 0.136 (inactive) | 0.522 | -0.0013 | 0.579 | 3.01 | 0.4 | 1.23 | -1.41 | 0.962 | 1.2 | 1.19 | 1.16 | 1.01 | 1.38 | -0.71 | 1.3 | -0.13 | 1.06 | 3.14 (inactive)
C=CCC(OC(C)=O)[C@@H]1[C@@H](N(Cc2ccc(-c3ccccc3)cc2)C(=O)Cc2ccc(OC)cc2)c2cc(OCCCO)ccc2N1C(=O)Cc1ccc(OC)cc1 (stereo not given in full) | -0.0621 | 0.445 (inactive) | 0.464 | 0.146 | 0.306 | 0.248 | 0.302 | 0.0538 | 0.235 | -0.0563 | 0.271 | 0.0716 | 1.78 | 0.513 | 0.7 | 0.0471 | 0.462 | 0.161 | 0.365 | 0.355 (inactive)
COc1ccc(C(O)C2C=CC3C(=O)N(c4ccccc4)C(=O)C3N2Nc2ccccc2F)c2ccccc12 (stereo not given) | 0.968 | 0.882 (inactive) | 0.785 | 0.579 | 0.762 | 2.23 | 1.34 | 1.3 | -0.316 | 1.21 | 1.95 | 1.23 | 1.03 | 0.995 | 1.33 | 0.716 | -0.646 | -0.111 | 1.29 | -1.77 (inactive)
COC(=O)[C@@]1(Cc2ccc(F)cc2)[C@H]2c3cc(C(=O)N(C)C)n(Cc4ccsc4Br)c3C[C@H]2CN1C(=O)c1ccccc1 | 0.745 | -0.857 (inactive) | 1.88 | 1.08 | 0.938 | 2.95 | 1.65 | 0.0161 | -0.0576 | 1.13 | 0.77 | 1.12 | 1.96 | 1.04 | -0.161 | 0.021 | -0.51 | -0.675 | 1.04 | 1.18 (inactive)

Source: PubChem BioAssay
